# Experimental data from PubChem BioAssay (NCATS).
# Results filed as inconclusive are left out. Values without a mark were called inactive. The source made the active and inactive calls. Calls follow the shape of the dose curve; as a rule, active = well fitted inhibition curve with a large enough effect; inconclusive = small, poorly fitted or top-dose-only effect; inactive = flat fitted curve, though single readings scatter. Where a SMILES comes first, the peptide text is derived from it. [ ]: non-standard residue; d: D form. ξ: configuration not given here. ξLac(3-iPr) = CC(C)CC(O)C(=O)O; NMeV = CN[CH](C(=O)O)C(C)C; βAla = NCCC(=O)O
# Columns and labels:
# KB-3-1 = assay: Cytotoxic Profiling of Annotated Libraries Using Quantitative High-Throughput Screening (AID 1296008); conditions: Five cell lines viability, CellTiter-Glo ATP luminescence, 48-72 h; max response: active compounds read low; also: nearly all actives have a fitted effect of over 60% in size
# How it was run: (§1)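 Cells exposed to compounds for 48 or 72 hr at 37 degrees Celsius. Viability read as ATP-coupled luminescence with CellTiter-Glo after 10 min at room temperature.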
# NIH3T3 = assay: as above; conditions: Five cell lines viability, CellTiter-Glo ATP luminescence, 48-72 h; max response: active compounds read low
# How it was run: as §1
# % is scaled to controls: 0 for no effect and ±100 for the full control effect; potency is read from the fitted curve at half-maximal effect.
compound,measurement,setting,value
Cc1ccc(NC(=O)Nc2cc(C(F)(F)F)ccc2F)cc1Nc1ccc2c(c1)NC(=O)/C2=C\c1ccc[nH]1,Potency,KB-3-1,20600 nM (active)
same,Potency,NIH3T3,18400 nM (active)
Cc1ncc(CCCN(C)C)cc1Nc1ncc2c(n1)-c1ccc(C(F)(F)F)cc1NC(=S)C2,Potency,KB-3-1,4.6 nM (active)
same,Potency,NIH3T3,3660 nM (active)
CC(C)C(CO)Nc1nc(Nc2ccc(C(=O)O)c(Cl)c2)c2ncn(C(C)C)c2n1 (configuration not stated),max response,KB-3-1,1.82%
same,max response,NIH3T3,-3.63%
CCOCCn1nc(CC)c2nc(N3CCC(C(=O)O)CC3)nc(Nc3cc(C)ccn3)c21,max response,KB-3-1,-10.2%
same,max response,NIH3T3,3.17%
CC#CC(=O)N1CCC[C@H]1c1nc(-c2ccc(C(=O)Nc3ccccn3)cc2)c2c(N)nccn12,outcome,KB-3-1,inactive
same,max response,NIH3T3,-4.42%
O=C1CC2(CCCC2)[C@H](O)C(=O)N1CCCCN1CCN(c2ncccn2)CC1,max response,KB-3-1,-7.77%
same,max response,NIH3T3,-13.6%
CC(C)CC1OC(=O)C2CCCN2C(=O)CCNC(=O)C(Cc2ccccc2)NC(=O)C(C(C)C)N(C)C(=O)C(C(C)C)N(C)C1=O (configuration not stated) (cyclo([ξLac(3-iPr)][NMeV][NMeV]F[βAla]P); configuration not given here),max response,KB-3-1,3.73%
same,max response,NIH3T3,0.588%
COc1cc(C(=O)NC2CCN(C)CC2)c(F)cc1Nc1ncc2c(n1)N(C1CCCC1)CC(F)(F)C(=O)N2C,Potency,KB-3-1,10.3 nM (active)
same,Potency,NIH3T3,820 nM (active)
NC(=O)[C@H](O[C@@H]1O[C@H](CO)[C@@H](O)[C@H](O)[C@H]1O)c1ccccc1,outcome,KB-3-1,inactive
same,max response,NIH3T3,4.94%
COc1ccc(-c2ccc3c(N4CCOCC4)nc(N4CC(C)OC(C)C4)nc3n2)cc1CO (configuration not stated),Potency,KB-3-1,1640 nM (active)
same,Potency,NIH3T3,1840 nM (active)
Nc1ncnc2c([C@@H]3N[C@H](CO)[C@@H](O)[C@H]3O)c[nH]c12,max response,KB-3-1,5.62%
same,max response,NIH3T3,-4.07%
Nc1nc2c(c(=O)[nH]1)C[C@@H](CCc1ccc(C(=O)N[C@@H](CCC(=O)O)C(=O)O)cc1)CN2,Potency,KB-3-1,58 nM (active)
same,Potency,NIH3T3,103 nM (active)
Cc1ccc([N+](=O)[O-])cc1S(=O)(=O)N(C)/N=C/c1cnc2ccc(Br)cn12,Potency,KB-3-1,146 nM (active)
same,Potency,NIH3T3,461 nM (active)
COc1cc(Br)c(Nc2nc(-c3c(C)nc4ncccn34)cs2)c(Br)c1,Potency,KB-3-1,2310 nM (active)
same,Potency,NIH3T3,1460 nM (active)
C/C=C/c1ccc2oc(-c3ccc(O)c(OC)c3)c(C)c2c1,max response,KB-3-1,6.52%
same,max response,NIH3T3,-2.29%
CC1=CC(=O)[C@H]2C(C)(C)CCC[C@]2(C)[C@@]1(O)CO,max response,KB-3-1,7.19%
same,max response,NIH3T3,3.55%
CC1(O)CC(O)C2(O)C=COC(O[C@@H]3O[C@H](CO)[C@@H](O)[C@H](O)[C@H]3O)C12 (some centres not stated),max response,KB-3-1,0.806%
same,max response,NIH3T3,-15.6%
COc1cc(Br)c(S(=O)(=O)Nc2ccc(C(F)(F)F)c(O[C@@H]3CCN(C)C3)c2)cc1OC,max response,KB-3-1,-11.3%
same,max response,NIH3T3,-2.88%
C[C@@H]1CN(Cc2ccccc2)C[C@H]1c1nc2c(cnn2C2CCOCC2)c(=O)[nH]1,max response,KB-3-1,2.05%
same,max response,NIH3T3,-13.9%
CC1C(=O)CC2C3CCC(C(=O)O)C12CC3(C)CO (configuration not stated),max response,KB-3-1,0.285%
same,max response,NIH3T3,-4.76%
CNS(=O)(=O)CC1CCC(N(C)c2ncnc3[nH]ccc23)CC1 (configuration not stated),max response,KB-3-1,-6.06%
same,max response,NIH3T3,-10.7%
COC(=O)CCc1cc2ccoc2c(OC)c1O[C@@H]1O[C@H](CO)[C@@H](O)[C@H](O)[C@H]1O,outcome,KB-3-1,inactive
same,max response,NIH3T3,0.737%
COc1cc(N)c(Cl)cc1C(=O)NC[C@@H]1CCN2CCC[C@@H]12,max response,KB-3-1,-4.24%
same,max response,NIH3T3,-6%
CC1(C)CC2C=C(C(=O)O)C3COC(=O)C(O)(CO)C23C1 (configuration not stated),outcome,KB-3-1,inactive
same,max response,NIH3T3,-0.118%
COc1c2ccoc2cc2oc(CO[C@@H]3O[C@H](CO)[C@@H](O)[C@H](O)[C@H]3O)cc(=O)c12,max response,KB-3-1,-1.43%
same,max response,NIH3T3,-8.92%
Cc1ccc(S(=O)(=O)Nc2ccccc2N2CCCCC2)s1,max response,KB-3-1,-18.9%
same,max response,NIH3T3,2.48%
COc1cc(O)cc(C)c1C(=O)OC1C(CO)OC(OC2C(O)C(O)C(O)C(O)C2O)C(O)C1O (configuration not stated),max response,KB-3-1,2.63%
same,max response,NIH3T3,-8.82%
CCC(C)C(=O)O[C@H]1CCC=C2C=C[C@H](C)[C@H](CC[C@@H](O)C[C@@H](O)CC(=O)O)[C@H]21 (some centres not stated),max response,KB-3-1,7.29%
same,max response,NIH3T3,-16.9%
Cc1cc(C)c(Nc2ccnc(Nc3ccc(C#N)cc3)n2)c(C)c1,Potency,KB-3-1,20600 nM (active)
same,Potency,NIH3T3,13000 nM (active)
C/C(=C\CCC(C)CCO)C(=O)O[C@@H]1[C@@H](O)[C@H](OC2OC=C(C(=O)O)C3CCC(C)(O)C23)O[C@H](CO)[C@H]1O (some centres not stated),outcome,KB-3-1,inactive
same,max response,NIH3T3,-17.6%
C[C@H]1C(=O)N2c3ccccc3[C@@]3(O)C[C@@H]4C(=O)N[C@](C)(c5nc6ccccc6c(=O)n54)N1[C@@H]23,outcome,KB-3-1,inactive
same,max response,NIH3T3,-0.721%
C[C@@H]1O[C@@H](O[C@H]2[C@H](O[C@H]3CC[C@@]4(C)C(CC[C@]5(C)C4CC=C4[C@@H]6CC(C)(C)CC[C@]6(C(=O)O[C@@H]6OC[C@H](O)[C@H](O)[C@H]6O[C@@H]6O[C@@H](C)[C@H](O[C@@H]7O[C@H](CO)[C@@H](O)[C@H](O)[C@H]7O)[C@H](O)[C@H]6O)[C@H](O)C[C@]45C)C3(C)C)O[C@H](CO)[C@@H](O[C@@H]3OC[C@@H](O)[C@H](O)[C@H]3O)[C@@H]2O)[C@H](O)[C@H](O)[C@H]1O (some centres not stated),outcome,KB-3-1,inactive
same,max response,NIH3T3,-3.79%
C/C=C1\[C@H](O[C@@H]2O[C@H](CO)[C@@H](O)[C@H](O)[C@H]2O)OC=C2C(=O)OCCc3ccc(O)c(c3)Oc3ccc(cc3)CCOC(=O)C[C@H]21,max response,KB-3-1,-9.35%
same,max response,NIH3T3,-1.53%
O=C(O)c1ccc(CN2CCC(CN[C@@H]3C[C@H]3c3ccccc3)CC2)cc1,max response,KB-3-1,6.54%
same,max response,NIH3T3,-26%
CC(=O)O[C@H]1C(=O)[C@@]2(C)[C@H]([C@H](OC(=O)c3ccccc3)[C@]3(O)C[C@H](OC(=O)[C@H](O)[C@@H](NC(=O)c4ccccc4)c4ccccc4)C(C)=C1C3(C)C)[C@]1(OC(C)=O)CO[C@@H]1C[C@@H]2O,Potency,KB-3-1,9.8 nM (active)
same,Potency,NIH3T3,31 nM (active)
COc1ccc(Cl)c(Nc2nc3ccccc3nc2NS(=O)(=O)c2cccc(NC(=O)C(C)(C)N)c2)c1,max response,KB-3-1,-5.68%
same,max response,NIH3T3,-15.2%
